About 350 (0.7%) of roughly 50,000 compounds were called active. Rule as the data show it: active = inhibition above about 60%; inactive = the rest. Many of the other results were omitted from the sample, so actives are more common in it than they were.
The molecules below were run against Dual specificity protein phosphatase 3 (Homo sapiens) (UniProt P51452) (assay: VHR1 phosphatase inhibitors, primary screen, biochemical, colorimetric, HTS (AID 1992)). Conditions: recombinant VHR phosphatase, colorimetric substrate read-out; at 20 µM; active compounds read high.
Chain of Dual specificity protein phosphatase 3 (Homo sapiens) (P51452 whole entry, looked up): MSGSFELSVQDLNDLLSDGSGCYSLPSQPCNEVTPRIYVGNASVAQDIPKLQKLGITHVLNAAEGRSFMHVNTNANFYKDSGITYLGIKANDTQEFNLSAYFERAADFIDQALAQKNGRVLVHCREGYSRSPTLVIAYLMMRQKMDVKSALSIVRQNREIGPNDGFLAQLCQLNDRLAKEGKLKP
For `CC(=O)Nc1ccc(N2C(=O)C3C4C=CC(CC4)C3C2=O)cc1` (stereo not drawn), the inhibition was -14% (inactive).
For `CC1=NN(c2ccc(S(N)(=O)=O)cc2)C(=O)/C1=C\c1ccc(-c2cc([N+](=O)[O-])ccc2C)o1`, the inhibition was 77.1% (active).
With `Cc1cc(Cl)ccc1NC1=CC(=O)CC(c2ccccc2)C1` (stereo not drawn) the inhibition was -7.1% (inactive).
With `CCOC(=O)c1ccc(NC(=O)c2cc(OCC)cc(OCC)c2)cc1` the inhibition was -14.7% (inactive).
`O=C(Nc1cccc(O)c1)c1cccnc1` was tested, and the inhibition was -14.8% (inactive).
`CCOc1cccc2c1NC(C)(C)C(=S)C2=C1SC(C(=O)OC)=C(C(=O)OC)S1` was tested, and the inhibition was -4.6% (inactive).
For `COc1cc(C(=O)Nc2cccc3nsnc23)cc(OC)c1OC`, the inhibition was -4.9% (inactive).
With `Cc1cc(/C=C2/NC(=O)NC2=O)c(C)n1-c1ccc(Cl)cc1` the inhibition was -8.6% (inactive).
With `CC(=O)c1nc2cc([N+](=O)[O-])ccc2n1Cc1ccccc1` the inhibition was -31% (inactive).
`CCOC(=O)C1=C(O)/C(=C\c2cccc([N+](=O)[O-])c2)SC1=Nc1ccc(OC)cc1` was tested, and the inhibition was -20.7% (inactive).
For `COc1ccc(NC(=O)c2cccc(Cl)c2Cl)cc1OC`, the inhibition was 1.3% (inactive).
For `COc1ccc(NC(=O)/C=C/c2cccc([N+](=O)[O-])c2)cc1`, the inhibition was -2.5% (inactive).
For `COc1ccc(N2C(=O)c3cccc4cccc(c34)C2=O)cc1OC`, the inhibition was 7.9% (inactive).
For `CC(=O)N1c2ccc3ccccc3c2C2C=CCC2C1c1ccc(F)cc1` (stereo not drawn), the inhibition was -6.5% (inactive).
For `NC(=O)C1CCN(S(=O)(=O)c2ccc3ccccc3c2)CC1`, the inhibition was -3.8% (inactive).
With `O=C(O)CCCCCN1C(=O)C(=O)/C(=C(/O)c2ccc(F)cc2)C1c1cccc([N+](=O)[O-])c1` (stereo not drawn) the inhibition was 5% (inactive).
In the case of `Cc1cccc(OCCOc2cccc(/C=N/n3cnnc3)c2)c1`, the inhibition is reported as 112% (active).
`O=[N+]([O-])c1ccc(OCC(O)Cn2cnc3ccccc32)cc1` (stereo not drawn) was tested, and the inhibition was 39% (inactive).
With `O=C1C2C(C(=O)N1/N=C/C=C/c1ccccc1)C1C=CC2C12CC2` (stereo not drawn) the inhibition was -11.9% (inactive).
In the case of `CSc1nc(SC)c2c3c(sc2n1)COC(C)(C)C3`, the inhibition is reported as 4.5% (inactive).
`Cc1ccc(-c2cc(C(=O)N3CC(C)CC(C)C3)c3ccccc3n2)cc1C` (stereo not drawn) was tested, and the inhibition was 30.2% (inactive).
With `O=C(CC1Nc2ccccc2NC1=O)Nc1ccccc1NC(=O)CC1Nc2ccccc2NC1=O` (stereo not drawn) the inhibition was 97.7% (active).
`O=S(=O)(O)c1nc2ccccc2n1-c1ccccc1` was tested, and the inhibition was 91.8% (active).
`CCCOC(=O)c1ccc(N=Cc2ccc([N+](=O)[O-])cc2)cc1` was tested, and the inhibition was 3.4% (inactive).
In the case of `Nc1nnc(SCC(=O)NCc2ccccc2)s1`, the inhibition is reported as -7% (inactive).
`O=C(CN(c1cccc(Br)c1)S(=O)(=O)c1ccccc1)N1CCOCC1` was tested, and the inhibition was -30.2% (inactive).
`COc1cc(/C=c2\sc3nc4c(C)cc(C)cc4n3c2=O)cc(Br)c1O` was tested, and the inhibition was -5.5% (inactive).
`O=C(Nc1cc(C(F)(F)F)cc(C(F)(F)F)c1)c1ccco1` was tested, and the inhibition was -7.4% (inactive).
For `CCN(CC)C(=O)CSc1nc(O)c(Cc2ccccc2)c(=O)n1-c1ccc(OC)cc1`, the inhibition was 26.5% (inactive).
`COc1ccc(CCNS(=O)(=O)c2cccc([N+](=O)[O-])c2)cc1` was tested, and the inhibition was 8.5% (inactive).
With `COc1ccc(C2=C/C(=C/c3cccc(OC)c3OC(C)=O)C(=O)O2)cc1` the inhibition was 2.4% (inactive).
`CCN(C=NC1=NN(c2ccccc2)CC1)CC` was tested, and the inhibition was 2.7% (inactive).
With `C/C(=N/NC(=O)c1ccccc1C)c1ccc(NC(=O)C(F)(F)F)cc1` the inhibition was -15.5% (inactive).
With `O=C(Nc1cccc2ccccc12)c1ccc(-c2ccccc2)cc1` the inhibition was -1.1% (inactive).
With `COc1ccc(N2C(=O)C3C4C=CC(C4=C(C)C)C3C2=O)c([N+](=O)[O-])c1` (stereo not drawn) the inhibition was 4.6% (inactive).
With `O=C(NCCN1CCOCC1)c1cc2nc(-c3ccc([N+](=O)[O-])cc3)cc(C(F)(F)F)n2n1` the inhibition was -23.4% (inactive).
With `O=C(NCc1ccccn1)Nc1ccc(Cl)cc1` the inhibition was 25.4% (inactive).
With `CC(=O)Nc1ccc(S(=O)(=O)Nc2cccc(-c3nc4ccccc4[nH]3)c2)cc1` the inhibition was -3% (inactive).

Reference: PubChem BioAssay AID1992 (Sanford-Burnham Center for Chemical Genomics, 2009)
